HTR1E agonist: agonists of human 5-HT1E serotonin receptor; 65,000 tested, 0.69% active; activation, % at 6 µM; AID 574; CHO 5-HT1E Ga15 NFAT-bla reporter, FRET; 0% DMSO wells, 100% control agonist wells; P28566;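 active = activation above a set limit, the screen-wide mean activation plus 3 SD, cut at about 8.5% in these data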;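 note: 100% = positive control agonist at 1 µM giving full maximal response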
5-HT1A blocker: blocks the human serotonin 5-HT1a receptor; P08908; CHO 5-HT1a Ga15 NFAT-bla reporter, antagonist mode; inhibition, % at 10 µM; 62,000 tested, 0.68% active; AID 612;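 active = inhibition above the mean of all tested compounds plus 3 SD, cut at about 43% in these data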;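 note: receptor stimulated by 5-CT agonist at 100 nM near EC80; beta-lactamase reporter measured by ratiometric fluorescence of a cleavable substrate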
Target sequence (P08908 whole entry, looked up): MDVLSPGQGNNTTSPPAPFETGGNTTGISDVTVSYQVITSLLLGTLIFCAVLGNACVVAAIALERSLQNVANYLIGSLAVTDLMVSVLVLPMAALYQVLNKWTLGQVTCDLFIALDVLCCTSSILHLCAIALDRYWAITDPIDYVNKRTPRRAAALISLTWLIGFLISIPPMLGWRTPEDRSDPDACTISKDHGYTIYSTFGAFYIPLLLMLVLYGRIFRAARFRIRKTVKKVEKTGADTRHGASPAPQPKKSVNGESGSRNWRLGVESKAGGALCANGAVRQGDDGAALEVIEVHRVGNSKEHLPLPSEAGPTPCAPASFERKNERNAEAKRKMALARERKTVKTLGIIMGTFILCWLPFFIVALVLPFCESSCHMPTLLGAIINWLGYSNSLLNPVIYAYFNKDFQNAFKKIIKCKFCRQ
HTR1A agonist: 5-HT1a (human) receptor agonism. CHO 5-HT1a Ga15 NFAT-bla reporter, FRET ratio; 0% basal, 100% maximal reference agonist. activation, % at 10 µM. P08908. AID 567. 65,000 tested, 0.56% active;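 active = activation above the screen-wide mean activation plus 3 SD, cut at about 19% in these data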;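 note: 0% = DMSO wells and 100% = 5-CT at EC100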
5HT1E antag: blocks the human 5-HT1E serotonin receptor; P28566; CHO 5-HT1E Ga15 NFAT-bla reporter, FRET, antagonist; inhibition, % at 6 µM; 65,000 tested, 0.99% active;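 active = inhibition above a set limit, the mean inhibition across every tested compound plus 3 SD, cut at about 29% in these data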;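 note: signal is the 460 over 535 nm emission ratio of beta-lactamase substrate; 0% = agonist plus DMSO wells and 100% = wells without agonist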
mHtt clearance: mutant huntingtin protein clearance. AID 853. inhibition, % at 1.5 µM. 47,000 tested, 0.42% active. HeLa Exon1htt(103Q)mCFP, aggregate imaging; zero = plate's median compound well;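 active = inhibition of aggregate fluorescence above about 70%, also judged a hit by eye on the cell image, limit read from the data, passing the limit was not always enough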;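 note: cells exposed to compound for three days before fixation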
Starred values were filed as active, the others as inactive; · = no result shown. Only some compounds are listed: those with a hit (about 2.3% of all), similar ones and a draw of the others.

SMILES	HTR1E agonist	5-HT1A blocker	HTR1A agonist	5HT1E antag	mHtt clearance
CCCCc1nc(N2CCNCC2)c(C#N)c2c1CSC(C)(C)C2	10*	·	-1	9	-23
CC(C)OC(=O)C1C(=O)NC2(C)CC1c1ccccc1O2 (stereo not given)	0	-6	1	-1	·
Fc1ccccc1CCNCc1cccc(Cl)c1Cl	·	·	·	·	35
O=C(C1CCN(S(=O)(=O)N2CCOCC2)CC1)N1CCC2(CC1)OCCO2	0	-4	-1	1	60
CCn1nc(-c2cccs2)nc2c(=O)n(C)c(=O)nc1-2	1	82*	11	96*	·
CCCCC12CNCC(C)(CNC1)C2=O	0	-12	86*	-7	41
CN(C)c1ccc(CN2CC=C(c3ccc(F)cc3)CC2)cc1	4	9	-1	-5	-45
COc1cccc(OC)c1C1=NCC(=O)Nc2c1oc1ccc(Br)cc21	-1	71*	-2	80*	·
N=C1C(c2ccccc2)=C(O)CN1Cc1ccco1	0	0	0	5	·
COc1cc2c(cc1OC)-c1c(OC)c(OC)cc3c1C(C2)N(C)CC3 (stereo not given)	25*	3	6	24	-39
CC(C)C1(C)N=C(c2nc3ccccc3cc2C(=O)O)NC1=O (stereo not given)	1	-25	2	5	·
COc1ccccc1N1CCN(Cc2cccc(OC)c2O)CC1	13*	32	3	5	10
COc1ccc(C2C(C(=O)N3CCC4(CC3)OCCO4)CC(=O)N2c2ccc(OC)cc2)cc1 (stereo not given)	1	-25	3	-1	·
COC(=O)c1c(C)[nH]c(C(=O)C(Cc2ccccc2)N(C)C)c1C (stereo not given)	1	2	-4	13	·
NCC1(CC(=O)O)CCCCC1	0	·	-4	4	·
CN1CC=C(c2c[nH]c3ccccc23)CC1	106*	-2	15	-7	·
CC(C)(C)c1ccc(O)c(CN2CCN(c3ccccc3)CC2)c1	4	64*	-3	-4	·
COCCCn1c(N)c(C(=O)NCCC(C)C)c2nc3ccccc3nc21	12*	-32	34*	-21	-33
CCN1CCC(O)(c2ccccc2)C(C(=O)c2ccccc2)C1 (stereo not given)	·	·	·	·	87*
COc1cccc(N2CCN(Cc3cccc(Cl)c3)CC2)c1	0	-9	2	34*	·
O=C(c1ccccc1)c1cn(CC(=O)N2CCOCC2)c2ccccc12	0	-5	-1	-8	22
Cc1[nH]c2ccccc2c1C1=CCNCC1	91*	-16	0	-9	·
COc1cc2nc(CN3CC=C(c4ccccc4)CC3)[nH]c(=O)c2cc1OC	0	44*	1	1	·
COc1ccccc1N1CCN(Cc2ccccc2F)CC1	18*	6	1	-5	·
CCOC(=O)c1c(NC(=O)C(c2ccccc2)c2ccccc2)sc2c1C1CCN2CC1	·	·	·	·	75*
SMILES	HTR1E agonist	5-HT1A blocker	HTR1A agonist	5HT1E antag	mHtt clearance
CC12CCCCC1=NC(c1ccc(Br)cc1)N2O (stereo not given)	-1	4	-2	6	·
CCSc1cc(C2C(C#N)=C(N)Oc3n[nH]c(C)c32)c(C)o1 (stereo not given)	0	8	-2	0	9
CC(C)[C@@]1(NC(=O)[C@@H]2C=C3c4cccc5[nH]cc(c45)C[C@H]3N(C)C2)O[C@@]2(O)[C@@H]3CCCN3C(=O)[C@H](Cc3ccccc3)N2C1=O	9.1*	·	113*	7	·
CC1CCC(C(=O)NC(C(=O)N2CCC3(CC2)OCCO3)C(C)C)CC1 (stereo not given)	0	2	-3	-7	-86
CC(C)[C@@]1(NC(=O)[C@@H]2C[C@@H]3c4cccc5[nH]cc(c45)C[C@H]3N(C)C2)O[C@@]2(O)[C@@H]3CCCN3C(=O)[C@H](Cc3ccccc3)N2C1=O	2	·	96*	-12	·
CCCCOCCCn1c(N)c(C(=O)OCCOC)c2nc3ccccc3nc21	0	·	0	9	26
COc1cccc(OC)c1C(=O)Nc1nc(N)n(-c2ccccc2)n1	·	·	·	·	41
CN(C)P1(N(C)C)=Nc2c(c(N)nn2C)C(c2ccccc2)=N1	-2	-11	-2	0	-9
CCCCC1(CN2CCCC2=O)C(=O)NC(=O)NC1=O	-2	·	-1	13	·
CC(C)[C@H]1C(=O)N2CCC[C@H]2[C@]2(O)O[C@](NC(=O)[C@@H]3C=C4c5cccc6[nH]cc(c56)C[C@H]4N(C)C3)(C(C)C)C(=O)N12	4	·	102*	-1	·

Screening data deposited in PubChem by several laboratories.
